Hits are enriched below; roughly 3% of the tested compounds scored in any of these assays.
CHT allo act: CHT positive allosteric modulators, primary screen, cell-based, membrane potential dye, choline EC20; High affinity choline transporter 1 (Homo sapiens), Q9GZV3; CHT-expressing cells; active compounds read high; LV-AA mutant CHT in HEK293 cells; actives 0.49% (n = 310,000); B-score at 10 µM;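 active = initial fluorescence not abnormally high and integrated response B-score, plate-corrected, over 3 SD above library mean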
Target sequence (Q9GZV3 whole entry, looked up): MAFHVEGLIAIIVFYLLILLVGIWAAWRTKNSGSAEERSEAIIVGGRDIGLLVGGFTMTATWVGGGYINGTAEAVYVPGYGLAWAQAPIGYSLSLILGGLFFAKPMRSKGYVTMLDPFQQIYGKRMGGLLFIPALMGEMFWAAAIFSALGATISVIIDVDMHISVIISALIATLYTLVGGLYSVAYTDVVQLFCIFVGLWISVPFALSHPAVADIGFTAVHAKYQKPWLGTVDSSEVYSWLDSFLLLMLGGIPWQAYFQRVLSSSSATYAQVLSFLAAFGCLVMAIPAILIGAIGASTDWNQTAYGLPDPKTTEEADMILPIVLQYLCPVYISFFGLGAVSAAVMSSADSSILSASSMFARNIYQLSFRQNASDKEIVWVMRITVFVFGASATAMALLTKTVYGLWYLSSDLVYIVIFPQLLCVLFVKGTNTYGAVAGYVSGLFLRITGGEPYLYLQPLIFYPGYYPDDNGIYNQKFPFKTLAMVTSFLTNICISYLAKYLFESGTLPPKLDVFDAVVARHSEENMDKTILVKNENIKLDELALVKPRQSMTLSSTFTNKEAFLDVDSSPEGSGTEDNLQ
CHT inh: inhibitors of human choline transporter CHT; High affinity choline transporter 1 (Homo sapiens), Q9GZV3; CHT-expressing cells, membrane potential dye, choline response; active compounds read low; B-score at 10 µM; actives 0.86% (n = 310,000); AID 488975, 2010;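 active = B-score over 3 SD under the library average, and starting fluorescence ratio not unusually high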;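 note: choline stimulus applied at its EC90 after an EC20 pre-addition; B-score computed on integrated fluorescence ratio after choline addition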
Mot1-301 SUMO: yeast Mot1-301 growth rescue at high temperature, primary screen, SUMOylation pathway inhibitor project, S. cerevisiae, ATP luminescence, 38.5C. S. cerevisiae Mot1-301 growth rescue; percent above DMSO median, 100 means doubled. growth rescue, % at 18.8 µM. actives 1% (n = 320,000);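 active = every valid replicate shows activation above 250% relative to neutral control wells; inactive = the rest, any valid replicate at or below 250%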
NALP1 inh: NALP1 inflammasome inhibitors in reconstituted yeast, colorimetric, S. cerevisiae, triplicate retest; S. cerevisiae NALP1/ASC/caspase-1 growth, X-gal OD620, 72 h; inhibition, % at 10 µM; actives 0.61% (n = 280,000); AID 2071, 2009; in the data active = inhibition mostly above about 24%, no sharp cut-off; inactive = mostly below about 32%
NLRP3 yeast inh: NALP3 inflammasome inhibitors in reconstituted yeast, primary screen, luminescence, uHTS; Yeast reconstituted NLRP3/ASC/caspase-1, beta-gal luminescence, 24 h; inhibition, % at 10 µM; actives 0.39% (n = 330,000);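 active = inhibition of 50% or more; inactive = inhibition below 50%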
Bfl-1 A1 inh: caspase 3/7 activation in MEF A1-2A-BIM cells, primary screen, A1 inhibitor project, cell-based, luminescence, HTS | Caspase-Glo 3/7 luminescence, 3 h; percent of clofoctol response, vehicle zero | caspase activation, % (no concentration beside the values) | actives 0.066% (n = 330,000) | AID 2462, 2010;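 active = over half of replicate activation scores above 10%, or exactly half above 10 with the replicate mean above 10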
NALP3 yeast conf: NALP3 inhibitors retested in yeast, confirmation, luminescence, single concentration; shares compounds with NLRP3 yeast inh; yeast expressing human NALP3; inhibition, % at 10 µM; actives 81% (n = 1,300); AID 435006, 2010; in the data active = inhibition above about 48%
Casp1 ASC ctr: CASP1-PYCARD signaling inhibition in yeast, confirmatory test, counterassay for NLRP3 inhibitor program, one-dose; shares compounds with NLRP3 yeast inh; yeast expressing Caspase-1-ASC, luminescence counter screen; inhibition, % at 10 µM; actives 66% (n = 1,000); AID 488784, 2010
NALP3 retest: NALP3 inhibitors in yeast, repeat test, confirmation, luminescence, single concentration, retest; actives 53% (n = 1,000); AID 488794, 2010; shares compounds with NLRP3 yeast inh; yeast expressing human NALP3, luminescence read-out; inhibition, % at 10 µM
Numbers stand for hits; 0 = inactive; - = no result shown; + = active, no number. Cut-off read from the data, not from the text of the source, unless noted: active = inhibition above about 50%; inactive = the rest.

SMILES	CHT allo act	CHT inh	Mot1-301 SUMO	NALP1 inh	NLRP3 yeast inh	Bfl-1 A1 inh	NALP3 yeast conf	Casp1 ASC ctr	NALP3 retest
O=S1(=O)Nc2c(ccc3cccnc23)-c2ccccc21	0	0	+	0	70	0	86	98	91
CCn1cnc2cc(NCc3ccc(Cl)cc3)ccc21	0	0	0	0	0	0	-	-	-
O=C(O)c1ccc(-c2sc(Nc3ccccc3)n[n+]2-c2ccccc2)cc1	0	0	0	0	0	0	-	-	-
C/C(=N/Nc1ncc(Br)cn1)c1ccc(Br)cc1	0	0	0	0	54.8	0	70.3	60.8	51.8
CCc1ccc(OCC(=O)NCc2ccco2)c(Br)c1	0	0	0	0	51.5	0	0	0	0
CCC(C)c1ccc(NC(=O)N2CCN(C(=O)C3CCCO3)CC2)cc1 (configuration not stated)	0	0	0	0	0	0	-	-	-
CCOC(=O)C1=C(COC(=O)c2ccco2)NC(=O)NC1CC (configuration not stated)	-	-	0	-	0	0	-	-	-
COc1ccccc1Nc1cc(C)nc(Nc2ccccc2OC)n1	-	-	-	-	0	-	-	-	-
Cc1ccc(C(=O)N2CCCC(Nc3ccc(F)cc3)C2)cc1C (configuration not stated)	0	0	0	0	0	0	-	-	-
CCN1CCN(c2ccc(S(=O)(=O)N3CCOCC3)cc2NC(=O)C(C)Oc2ccc(Cl)cc2)CC1 (configuration not stated)	0	0	0	-	0	0	-	-	-
CC/C(=N/N=C(/CC)c1ccc(O)cc1)c1ccc(O)cc1	0	0	0	-	0	0	-	-	-
CCC1CCCCN1C(=O)Cn1c(=O)n(CCCC(=O)NCc2ccco2)c(=O)c2sccc21 (configuration not stated)	0	0	0	0	0	0	-	-	-
Cc1ccc(C(=O)NNC(=S)NC(=O)c2ccc(Cl)cc2)cc1	0	0	0	0	71.1	0	78.2	73.7	72.4
O=C(NNC(=S)Nc1ccccc1)NNC(=S)Nc1ccccc1	0	0	0	0	0	0	-	-	-
CC(C)(C)NC(=O)CN(Cc1ccc2c(c1)OCO2)C(=O)CNS(=O)(=O)c1ccccc1	0	0	0	0	0	0	-	-	-
CCn1c(-c2cc(-c3ccc(OC(C)C)cc3)nc3ccccc23)n[nH]c1=S	0	0	0	0	54	0	0	-	-
COc1cc(S(=O)(=O)N2CCCC2)c(C)cc1C	0	0	0	0	59.8	0	77.0	57.7	0
O/N=C/c1cc(Br)cc(Br)c1OCc1ccccc1	0	0	0	-	0	0	0	-	-
CC(=O)Nc1cccc(-c2cc(-c3c(Cl)cccc3Cl)no2)c1	0	0	0	-	52.0	0	0	53.0	51.6
CCN(CC)S(=O)(=O)c1ccc2nc(SC)sc2c1	0	0	0	0	75	0	82	73	66
COc1ccc(NC(=O)CN2CCCCCC2)cc1OC	0	0	0	0	0	0	-	-	-
CC(=O)Nc1ccc(O)c(-c2nc3ccccc3s2)c1	0	0	0	0	55.7	0	67.4	-	-
CCOC(=O)c1c(CSc2ccccc2)n(C)c2ccc(O)cc12	0	0	0	0	0	0	-	-	-
CCN1/C(=C/c2ccc3cc(C)ccc3[n+]2CC)Sc2ccccc21	0	0	0	123	56	0	68	100	99
Cc1cc(C(=O)CN2C(=O)C(=O)N(CCC3=CCCCC3)C2=O)c(C)n1C	-	-	0	-	0	0	-	-	-
SMILES	CHT allo act	CHT inh	Mot1-301 SUMO	NALP1 inh	NLRP3 yeast inh	Bfl-1 A1 inh	NALP3 yeast conf	Casp1 ASC ctr	NALP3 retest
Oc1c(Cl)cc(Cl)cc1CNc1ccccn1	-	-	-	0	52	-	67	0	0
O=S(=O)(c1ccc(Cl)cc1)N1CCN(c2ncnc3sccc23)CC1	-	-	0	-	50.2	0	51.9	0	0
O=C(CSc1n[nH]c(-c2ccccc2)n1)Nc1ccccc1O	0	0	0	0	0	0	-	-	-
CN(C)c1ncc(CN2CCC(CO)(CCCc3ccccc3)CC2)s1	0	0	0	0	70	0	0	-	-
CCOc1ccc(N2C(=O)C3C(C2=O)C3(c2ccccc2)c2ccccc2)cc1 (configuration not stated)	0	0	0	0	0	0	-	-	-
Cc1ccc(C(=O)NC(=C(Cl)Cl)S(=O)(=O)c2ccc(Cl)cc2)cc1	0	0	0	0	56.6	0	0	0	0
CC(Cc1ccccc1)(NC(=O)CN)c1ccccc1 (configuration not stated)	0	0	0	62.7	91.2	0	95.5	93.8	93.3
Cc1ccc2oc(C(=O)N3CCCCCC3)c(C)c2c1	0	0	0	0	53	0	62	59	52
Cn1c(/C=N/Nc2nc3ccccc3[nH]2)nc2ccccc21	0	0	0	0	51	0	74	0	0
CCc1nn(C(C)C(=O)NCc2cccc(Cl)c2)c(=O)c2cc3occc3n12 (configuration not stated)	0	0	0	0	0	0	-	-	-
CN1CCN(S(=O)(=O)c2ccc(NC(=O)c3ccc(F)cc3)cc2)CC1	0	0	0	0	0	0	-	-	-
Cc1c(Cc2ccccc2)sc(NC(=O)c2ccco2)c1C(N)=O	0	0	0	0	85.4	0	92.0	95.0	85.8
CC(=O)Nc1cccc(-c2nc3ccccc3s2)c1	0	0	0	0	53.9	0	0	-	-
CC1(C)CCC[C@@]2(C)CC=C(C(=O)O)[C@@H]3C[C@]312	0	0	0	-	0	0	-	-	-
Cc1noc(C)c1COc1ccc(C(=O)OCC(=O)Nc2ccc(C(=O)N(C)C)cc2)cc1	0	0	0	-	0	0	-	-	-
COc1ccc(N2CCN(C(=O)COC(=O)CNC(=O)c3cccc(OC(F)F)c3)CC2)cc1	-	-	0	-	0	0	-	-	-
O=[N+]([O-])/C=C\c1ccc(N2CCOCC2)cc1	0	0	0	-	0	0	-	-	-
CC(C)c1cccc(C(C)C)c1OCCCCCN1CCOCC1	0	0	0	-	68.8	0	74.2	78.2	66.1
COc1cc(OC)c(C(=O)COc2ncnc3ccccc23)c(OC)c1	0	0	0	0	0	0	-	-	-
